The supplement of paper PMC10933113
A number with no mark means an inactive call.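 Rule for the calls: active = curve rank above 3; inactive = curve rank 0.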

What follows are molecules tested on KeratinoSens (HaCaT ARE-luciferase) cells (assay: Nrf2/ARE luciferase activation call in qHTS KeratinoSens assay (1 = active, 0 = inactive)).
In the case of `CCC[n+]1ccn(C)c1C.O=S(=O)([N-]S(=O)(=O)C(F)(F)F)C(F)(F)F`, the “Nrf2/ARE luciferase activation call” value is reported as “not active ARE inducer (skin sensitizer alert)”.
`CCn1cc[n+](C)c1C.O=S(=O)([N-]S(=O)(=O)C(F)(F)F)C(F)(F)F` was tested, and the “Nrf2/ARE luciferase activation call” value was “not active ARE inducer (skin sensitizer alert)”.
In the case of `CCCC[N+]1(C)CCCC1.O=S(=O)([N-]S(=O)(=O)C(F)(F)F)C(F)(F)F`, the “Nrf2/ARE luciferase activation call” value is reported as “not active ARE inducer (skin sensitizer alert)”.
For `O=C(O)c1ccccc1O.Oc1cccc2cccnc12`, the “Nrf2/ARE luciferase activation call” value was “not active ARE inducer (skin sensitizer alert)”.
With `O=C(O)/C=C\C(=O)O.c1ccc2nc(N3CCNCC3)ccc2c1` the “Nrf2/ARE luciferase activation call” value was “not active ARE inducer (skin sensitizer alert)”.
